Test results taken from the supplement of paper PMC3842684.

These compounds were tested on P. falciparum NF54-pfs16-GFP early (I-III) stage gametocytes (assay: relative % inhibition of viable gametocyte number; higher = more gametocytocidal). Conditions: 0.5 µM; stage: early (I-III) gametocyte; incubation 72 h.
Procedure, shortened: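 NF54 pfs16-GFP gametocytes, magnet-isolated at early (I/IIa, day 2) or late (day 8) stage, were plated at 10% parasitaemia, 0.1% haematocrit in 384-well poly-D-lysine imaging plates with compound in duplicate at 5 or 0.5 µM. Plates were incubated 72 h at 37°C, 5% CO2, 5% O2, then overnight with MitoTracker Red. Confocal imaging counted elongated GFP objects with MitoTracker signal above cut-off as viable gametocytes. Relative inhibition was normalised to in-plate vehicle and positive-control wells.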

SMILES | relative % inhibition [%]
CCC(c1ccccc1)c1nn2c(-c3cccs3)nnc2s1 (stereo not drawn) | -3.13
CCOC(=O)c1cnc2c(C)cccc2c1Nc1ccc(C(C)=O)cc1 | -9.17
Cc1cc(NCCN2CCCCC2)c2ccc3ccccc3c2n1 | 10.2
O=C(NC1CCN(Cc2ccccc2)CC1)c1cc(C(=O)NC2CCN(Cc3ccccc3)CC2)cc(C(=O)NC2CCN(Cc3ccccc3)CC2)c1 | 20.3
Cc1ccc(C(=O)c2oc3ccc4c(C)cc(=O)oc4c3c2C)cc1 | 8.47
CCCCC(O)(c1ccc(Cl)cc1)C(CN1CCOCC1)c1ccc(Cl)cc1 (stereo not drawn) | 10.8
Cn1c(=O)n(C)c2cc(CNCCNc3ccnc4cc(Cl)ccc34)ccc21 | 86.6
CCOC(=O)c1cnc2c(C)cc(C)cc2c1Nc1ccc(OC)c(OC)c1 | 2.37
CCOc1ccccc1CN1CCc2nc3cc(C(C)(C)C)nn3c(O)c2C1 | -6.1
Cc1ccc2nc(C)cc(Nc3cccc(C(F)(F)F)c3)c2c1 | -7.3
OCCNc1nc(Nc2ccc(Cl)c(Cl)c2)nc2ccccc12 | -6.33
O=C(Nc1ccc(Cl)c(Cl)c1)Nc1ccc(Cl)c(Cl)c1 | 4.74
COc1ccc(CCN2CCC(CN(C)Cc3cnn(-c4ccccc4)c3)CC2)cc1 | 4.18
CCOc1cc(Cl)c(C(C)NC(=O)c2ccccc2)cc1OCC (stereo not drawn) | 15.1
CCCCCCOC(=O)C1=C(C)NC(=O)NC1c1ccccc1F (stereo not drawn) | 9.08
O=c1nc(C=Cc2ccc(Br)cc2)oc2ccccc12 | 10.7
COc1ccc2sc(N(Cc3cccnc3)C(=O)c3ccc(C#N)cc3)nc2c1 | 9.23
CCOC(=O)c1cn(CC)c2cc(N3CCCCC3)c(F)cc2c1=O | 22
OC(Cn1nnc2ccccc21)Cn1c2ccc(Br)cc2c2cc(Br)ccc21 (stereo not drawn) | 5.28
COc1ccccc1N=C1C(=O)c2ccccc2C(O)=C1N1CCCCC1 | 21.8
c1ccc2c(NCCc3c[nH]c4ccccc34)c3ccccc3nc2c1 | 37.7
O=C(CCl)NCCOc1ccc(Cl)cc1Cl | 24

Same assay, conditions: 5 µM; stage: early (I-III) gametocyte; incubation 72 h

SMILES | relative % inhibition [%]
c1ccc(C2=Nc3ccccc3N=C(c3ccccc3)c3ccccc32)cc1 | 101
CC(C)OCc1cc(CN2CCN(c3cccc(Cl)c3)CC2)c(O)c2ncccc12 | 96.4
COc1ccc2nc(C)cc(Nc3ccccc3O)c2c1 | 20.9
CCOC(=O)c1cnc2ccc(OC)cc2c1NCc1ccccc1 | 17.1
CCc1ccc(Nc2cc(C)nc3nc(C)nn23)cc1 | -31
CCn1nc(-c2ccc(C(=O)OC)cc2)nc2c(=O)n(C)c(=O)nc1-2 | 36.1
Brc1ccc(Nc2nc3ccccc3nc2Nc2ccc(Br)cc2)cc1 | 103
CC(C)CNC(=O)c1c(N)n(CCc2ccccc2F)c2nc3ccccc3nc12 | 3.8
CC1=C(CC(=O)c2cccc([N+](=O)[O-])c2)C(=O)c2ccccc2C1=O | 60
COc1cccc(C(=O)NC(c2ccc(C)cc2)c2cc(Cl)c3cccnc3c2O)c1 (stereo not drawn) | 82.5
COc1cccc(Nc2nc(NCCO)c3ccccc3n2)c1 | -12.9
CCOc1ccc(C=Cc2nc(=O)c3ccccc3o2)cc1 | 22.2
CCC(C)NCC(O)(c1ccc(Cl)cc1)c1ccc(Cl)cc1 (stereo not drawn) | 102
COc1ccc(OC)c(C2C3=C(CC(C)(C)CC3=O)N(c3ccc(Cl)c(Cl)c3)C3=C2C(=O)CC(C)(C)C3)c1 | 67.1
O=C(Nc1cccc(C(F)(F)F)c1)c1cc(Cl)ccc1O | 104
CN(C)c1ccc(C(O)(c2ccc(N(C)C)cc2)c2ccc(N(C)C)cc2)cc1 | -12.4
Nc1ccc(-c2nc3cc(Cc4ccc5[nH]c(-c6ccc(N)cc6)nc5c4)ccc3[nH]2)cc1 | 100
CCC(c1ccccc1)c1nn2c(-c3cccs3)nnc2s1 (stereo not drawn) | -13.5
CCOC(=O)c1cnc2c(C)cccc2c1Nc1ccc(C(C)=O)cc1 | 7.93
Cc1cc(NCCN2CCCCC2)c2ccc3ccccc3c2n1 | 97.3
O=C(NC1CCN(Cc2ccccc2)CC1)c1cc(C(=O)NC2CCN(Cc3ccccc3)CC2)cc(C(=O)NC2CCN(Cc3ccccc3)CC2)c1 | 82
Cc1ccc(C(=O)c2oc3ccc4c(C)cc(=O)oc4c3c2C)cc1 | -0.0271
CCCCC(O)(c1ccc(Cl)cc1)C(CN1CCOCC1)c1ccc(Cl)cc1 (stereo not drawn) | 92.5
Cn1c(=O)n(C)c2cc(CNCCNc3ccnc4cc(Cl)ccc34)ccc21 | 29.6
CCOC(=O)c1cnc2c(C)cc(C)cc2c1Nc1ccc(OC)c(OC)c1 | 7.56
CCOc1ccccc1CN1CCc2nc3cc(C(C)(C)C)nn3c(O)c2C1 | -4.88
